Test results from PubChem BioAssay AID651812 (National Center for Advancing Translational Sciences (NCATS), 2012).
Among all 2,100 compounds or so, about 650 (31%) were called active. Inconclusive results (about 16%) are left out. The call rests on the fitted dose curve; in most records, active means well fitted inhibition curve with a large enough effect; inconclusive means small, poorly fitted or top-dose-only effect; inactive means flat fitted curve, though single readings scatter. This is one part of the list.

Assay: qHTS for inhibitors of Vif-A3G interactions: Cherry picks; further: nearly all actives have a fitted effect of over 80% in size
Conditions: HeLa A3G-eYFP + Vif (tagged APOBEC3G with the HIV-1 protein that degrades it), 24 h; Potency: eYFP fluorescence increase; series mostly up to 36.9 µM
In short: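 HeLa cells stably expressing A3G-eYFP and Vif, cultured overnight then exposed to compounds at several concentrations for 24 hours at 37 C, 5% CO2; cellular yellow fluorescence (488 nm ex, 500-530 nm em) imaged on Acumen, MG132 positive control.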
Potency means the concentration at half of the fitted maximal effect.

Potency, inactive:
CCOC(=O)c1c(C)oc2ccc(N(C(=O)c3ccncc3)S(=O)(=O)c3ccc(Br)cc3)cc12
COc1ccc(NC(=S)NN(C)C(=S)Nc2ccc(OC)cc2)cc1
CNC(=S)N/N=C/c1ccc(N2CCOCC2)s1
Cc1ccccc1OCC(=O)NNC(=O)Nc1ccc(Cl)cc1
COc1ccc(N(C(=O)C(C)C)S(=O)(=O)c2cccs2)cc1
CC1(C)Cc2nc3sc4c(=O)n(CC(=O)NCc5ccccc5)cnc4c3cc2CO1
Cn1c(=O)c2cc(NC(=O)Cc3cccc4ccccc34)ccc2n1-c1ccccc1
COCCNC(=S)N/N=C(\C)c1ccccc1O
Cc1cccc(/C=C/C(=O)c2ccc([N+](=O)[O-])o2)c1
CN(NC(=O)c1ccccc1)c1nc2ccccc2nc1C(F)(F)F
CC(=O)/C(=C\N(C)C)Sc1ccc(Cl)cc1
Cc1c(C(=O)N/N=C/C(C)C)[nH]c2c([N+](=O)[O-])cccc12
C/C(=N\Nc1nc(C)cc(-c2ccccc2)n1)c1ccc(F)cc1
C/C(=N\Nc1nccnc1Cl)c1ccc(Cl)c(Cl)c1
CC(=O)Nc1ccc(S(=O)(=O)Nc2nc3ccccc3nc2Nc2ccc3ccccc3c2)cc1
Cc1cc(C)nc(NC(=S)Nc2cccc(Cl)c2Cl)c1
COc1ccc(C2=NOC(C(=O)NCc3ccc(F)cc3)C2)cc1OC (stereo unspecified)
Cc1ccc(N2C(=O)CS/C2=C(\C(Cl)=C(Cl)Cl)[N+](=O)[O-])cc1
Cc1noc(C)c1CSc1nc2ccccc2c(=O)n1-c1ccccc1
O=C(Cn1cnc2c(cnn2-c2ccc(F)cc2)c1=O)NCc1ccco1
Cc1ccc(C(=O)CSC2=C(C#N)C(c3ccco3)C3=C(CCCC3=O)N2)cc1 (stereo unspecified)
N#CC1=C(N)Oc2ccc3ccc(O)cc3c2C1c1ccsc1 (stereo unspecified)
CS(=O)(=O)Nc1ccc(C2=NN(S(C)(=O)=O)C(c3ccc4nccnc4c3)C2)cc1 (stereo unspecified)
N#CC1=C(N)Oc2cc(N)ccc2C1c1ccccc1F (stereo unspecified)
COc1ccc(C(C)(O)c2nc(-c3ccccc3OC)cs2)cc1 (stereo unspecified)
CCN(CC(=O)Nc1ccccc1-c1ccccc1)Cc1nc2ccccc2c(=O)[nH]1
COc1ccc(OC)c(S(=O)(=O)N/N=C\c2cn(CC(N)=O)c3ccccc23)c1
CC(=O)Nc1cccc(-c2ccnc3c2CC(C)(C(=O)NCc2ccccc2)O3)c1 (stereo unspecified)
CC(C)(C)n1ncc2c(=O)n(CC(=O)NCc3ccc(F)cc3)cnc21
O=C(/C(=C/c1ccc(Cl)cc1)c1nc2ccccc2[nH]1)c1cccs1
O=C(c1ccccc1F)n1c2c(c3ccccc31)CCCC2
O=c1c[n+]([O-])c2ccccc2n1OCc1c(F)cccc1F
C=C(C)CNC(=S)N/N=C1\CCCCc2ccccc21
COc1cc(C2c3cc4c(cc3OC(C)(N3CCCC3)C2C)OCO4)cc(OC)c1OC (stereo unspecified)
CCOc1ccccc1NC(=O)Cn1nnc(C(=O)NCc2cccs2)c1N
COc1ccc2ccccc2c1C1NC(=O)c2ccccc2N1 (stereo unspecified)
Cc1cccc(CSc2nc(-c3cccs3)ccc2C#N)c1
CN(C)c1ccc(/C=C/c2ccnc3ccccc23)cc1N
COc1ccc(COn2c(=O)c(C)[n+]([O-])c3ccccc32)cc1OC
Cc1nc(SCC(=O)c2ccccc2)c(C#N)c(-c2ccco2)c1C(=O)NCc1ccco1
CCOC(=O)COn1c(=O)c(-c2ccc(Br)cc2)[n+]([O-])c2ccccc21
Nc1nonc1-c1nc2ccccc2n1Cc1ccc(F)cc1
Cc1cc(/C=N/NC(=O)c2cc3ccccc3o2)c(C)n1C
COc1ccc(C(=O)c2ccc(OC)c(OC)c2OC)cc1
Cc1ccc(CSc2nc(-c3ccc(C(C)(C)C)cc3)nc3cc(=O)[nH]n23)cc1
CC1=C(n2nnc3ccccc32)C(c2ccccc2)C(C#N)=C(N)O1 (stereo unspecified)
CC(=O)Nc1ccc(NC(=O)C/C(C)=N/NC(N)=S)cc1
O=[N+]([O-])c1ccccc1SNc1ccccc1
CCOC(=O)N1CCN(c2c(NCc3ccc(F)cc3)c(=O)c2=O)CC1
Cc1[nH]c2ccccc2c1/C=N/NC(=O)c1cc(-c2ccncc2)nc2ccccc12
COc1cc(C(=O)Nc2ccc3c(c2)nc(C)n3C)cc(OC)c1OC
CC1Cc2cc(S(=O)(=O)CCC(=O)NCc3ccc(Cl)cc3)ccc2N1C(=O)C1CC1 (stereo unspecified)
CCOc1cc(C#N)c(NC(=O)c2cccnc2)cc1OCC
CCOC(=O)N1CCN(C(=O)c2ccccc2-c2ccccc2)CC1
Cc1ccc(CN(C(=O)c2ccccc2F)c2ccccn2)o1
CS(=O)(=O)N(CC(=O)N1CCN(Cc2ccccc2)CC1)c1ccccc1F
CCOc1ccc(S(=O)(=O)NCc2ccccn2)cc1NC(=O)c1ccccc1
COc1cc(/C=N/Nc2cc(C)nc(NS(=O)(=O)c3ccccc3)n2)ccc1O
COc1ccc(CN(C(C)=O)c2cccc(C)c2C)cc1
O=C(NC1CCCC(C(F)(F)F)C1)c1ccc([N+](=O)[O-])o1 (stereo unspecified)

Potency, active:
CCN(CC)c1ccc2cc(-c3nc(-c4cccs4)no3)c(=O)oc2c1 2.91 µM
C=CCN1C(=O)C2(NNc3ccccc3O2)c2ccccc21 (stereo unspecified) 12.5 µM
CN(C)c1ccc(/C=C/c2ccnc3c(Cl)ccc(Cl)c23)cc1 9.2 µM
N#CCc1ccc(NC(=O)/C=C/c2ccc([N+](=O)[O-])o2)cc1 8.2 µM
N#C/C(=C/c1cccs1)c1ccccn1 14 µM
CCCOc1ccc(C(=O)Nc2cccc(NC(=O)c3ccc(Cl)cc3Cl)c2)cc1 10.3 µM
Cc1cccc2[nH]cc(/C=C3/C=Nc4ccccc43)c12 18.4 µM
Cc1cc(C)cc(NC(=O)Cn2cc(C(=O)C3CCCCC3)c3ccccc32)c1 20.6 µM
O=c1[nH]c2ccccc2nc1/C=C/c1ccc(F)cc1 14 µM
COc1ccc(OC)c(NC(=O)Cn2c(=O)n(-c3ccc(Cl)cc3)c(=O)c3c(C)c(C)sc32)c1 14.6 µM
CCC(=O)Nc1ccccc1-c1nc2ccccc2n(C(C)C(=O)Nc2ccc(OC)cc2)c1=O (stereo unspecified) 18.4 µM
CC[n+]1ccccc1/C=C1\Sc2ccc(C)cc2N1C 20.6 µM
COc1ccc(N=Cc2sc(O)c3ccccc23)cc1 12.5 µM
Cc1cccc2cc(C#N)c(SCC(=O)N3CC(=O)Nc4ccccc43)nc12 17.7 µM
ClCc1nc2ccccc2n1Cc1ccccc1 16.4 µM
Cc1[nH]c2ccccc2c1/C=C/C(=O)c1ccccc1 23.1 µM
CCN(C)c1ccc(/C=C/c2ccnc3ccccc23)cc1 20.6 µM
CCCN1CCc2c(sc(NC(=O)c3ccc(S(=O)(=O)N(C)c4ccccc4)cc3)c2C(=O)NC)C1 18.4 µM
CCOc1ccc(C2CC(c3c(O)c4ccccc4oc3=O)=NN2c2ccccc2)cc1OC (stereo unspecified) 14.6 µM
N=c1n(CC(=O)c2ccc([N+](=O)[O-])cc2)c2ccccc2n1Cc1ccccc1 18.4 µM
COc1ccc2nc(SCC(=O)Nc3ccc4sc(C)nc4c3)c(C#N)cc2c1 20.6 µM
N#Cc1ccc(-c2cccnc2)nc1SCC(=O)c1ccccc1 16.4 µM
CCN1C(=S)SC(=O)C1=C1C=C(C)N(Cc2ccco2)C(C)=C1 14 µM
CCN(CC)c1ccc(/C=C/c2cccc[n+]2C)c(OC)c1 17.7 µM
CCN(CC)c1ccc2cc(-c3nc(-c4ccccc4)no3)c(=O)oc2c1 4.61 µM
COc1ccc(NC(=O)c2sc3nc(-c4cccnc4)ccc3c2N)cc1OC 3.66 µM
CC1CC(C)(C)Nc2ccc(OC(=O)c3ccco3)cc21 (stereo unspecified) 20.6 µM
CC1CC(=O)C2=C(C1)OC(N)=C(C#N)C2c1coc2ccccc2c1=O (stereo unspecified) 23.1 µM
CN(C)c1ccc(/C=C/c2cnnc3ccccc23)cc1 20.6 µM
Cc1ccc2[nH]c(C)c(/C=C/c3cc[n+](C)cc3)c2c1 1.77 µM
CC(=O)c1cc(NC(=O)c2ccc(C)cc2)c(=O)oc1/C=C/N(C)C 16.4 µM
Cc1cc(NC(=O)c2ccco2)cc(-c2nc3cc(Cl)ccc3o2)c1O 18.4 µM
N#C/C(=C/c1ccc(N2CCCCCC2)o1)c1ccc(Cl)cc1 0.651 µM
CCN(CC)c1ccc(/C=c2/sc3nnc(-c4ccccc4C)n3c2=O)cc1 25.9 µM
COc1ccc(NCc2cc3cc4c(cc3n(CC(=O)Nc3cc(C)ccc3C)c2=O)OCCO4)cc1 2.31 µM
CCOC(=O)C1=C(Cc2ccc(Cl)cc2)C(=O)c2ccccc2C1=O 16.4 µM
Cc1cc(-c2ccccc2)c2c3c(c(-c4ccccc4)n2n1)c(=O)n(C)c(=O)n3C 18.4 µM
Cc1ccc2nccc(/C=C/c3ccc(N(C)C)cc3)c2c1 16.4 µM
COc1cc(/C=C2/SC(=S)N(CC3CCCO3)C2=O)ccc1O (stereo unspecified) 18.4 µM
COc1cc(/C=C2\SC(=S)N(Nc3ncc(C(F)(F)F)cc3Cl)C2=O)ccc1O 18.4 µM
Cc1ccc2nc(/C(C#N)=C\c3ccc([N+](=O)[O-])o3)[nH]c2c1 3.26 µM
